The values that follow come from ChEMBL document CHEMBL4513216, “Probing the Open Global Health Chemical Diversity Library for Multistage-Active Starting Points for Next-Generation Antimalarials” (ACS Infect Dis, 2020).

The campaign covered roughly 69,000 compounds. About 8,600 (12%) showed an effect of 50% or more. What follows is part of a selection rich in strong results, with near analogues and random picks from the rest.

The subject of the assay is Plasmodium berghei. The assay can be described thus: Screen against P. berghei liver stage (PbLuc), transformed with Luciferase, at 10uM. The format is functional, HepG2. Particulars: tested at 10 uM.
In the case of `O=C(c1cnccn1)N1C[C@@H](OCc2ccncc2)[C@@H]2OCCC[C@@H]21`, the INHIBITION is recorded as 33%.
The figure for `O=C(c1ccc2c(c1)CCC2)N1CCN(c2ccc(Cl)cn2)CC1` is 11.1%.
The value for `CS(=O)(=O)NCc1cncc2c1CCN(C(=O)N1CCCC1)C2` was 37.2%; that for `CCOC(=O)N1CC(C)=C(C)CN1C(=O)Nc1ccc(Cl)c(Cl)c1` was 13%.
The figure for `CC(=O)N1CCC(c2nccnc2C)CC1` is -16.1%; for `Cn1c2ccc(F)cc2c2ncn(CCCN(CCO)CCO)c(=O)c21` it is 24.7%; for `CCN1CCC(N2CCC(C(=O)N(C)C)CC2)CC1` it is 15.6%.
Turning to `Cc1nnsc1C(=O)N1CCC(c2nc3ccccc3[nH]2)CC1`, the INHIBITION is reported as 65.4%.
The value for `CN(C)CCN1C(=O)CC[C@@H]2[C@H]1CCN2C(=O)c1ccc(C#N)cc1` was 70.4%.
Take `Cc1cc(C(=O)N2CC[C@@H]3CN(S(C)(=O)=O)CCO[C@@H]3C2)c(C)o1`: the INHIBITION was found to be 37%.
The value for `Cc1cc(S(=O)(=O)NC(C)(C)CN)c(F)cc1F` was 37.6%.
The figure for `COCC1CN(Cc2ccc(F)cc2)Cc2nnn(CC3CC3)c21` (stereo unspecified) is -9.54%; for `CCCn1nccc1NC(=O)CN1CCCC1Cn1cccn1` (stereo unspecified) it is 12.3%.
The figure for `N#Cc1ccc(OCC(O)CN2CCN(c3nccs3)CC2)cc1` (stereo unspecified) is 87.6%.
Regarding `O=C(c1ccco1)N1CCCC2(CN(Cc3ccsc3)CCO2)C1` (stereo unspecified), the INHIBITION is given as 76.5%.
The figure for `Cn1ccc(C(=O)NC2CCC23CCN(Cc2cccnc2)CC3)c1` (stereo unspecified) is 23.5%; for `Cc1cc(NC(=O)c2ccc(F)cc2Cl)n(C)n1` it is -23.8%; for `COc1cccc(CN(C)C(=O)CCC(=O)c2ccccc2)c1OC` it is -16.9%.
The value for `c1cncc(-c2noc(CNC3CCc4ncnn4C3)n2)c1` (stereo unspecified) was 29.4%; that for `CCc1nc(C2CCCN(C(=O)c3cccnc3O)C2)no1` (stereo unspecified) was 9.14%.
The figure for `CCC(NC(=O)c1cnc(-c2cccnc2)nc1)c1ccnn1C` (stereo unspecified) is -31.4%.
For `Cn1cc(CC(=O)N2CCCC(c3ccn[nH]3)C2)cn1` (stereo unspecified), the INHIBITION is reported as 5.11%.
On to `COC(=O)[C@@H]1C[C@H](NC(=O)Cn2c(=O)cc(C)c3ccccc32)CN1C`, for which the INHIBITION came out at -4.4%.
As for `O=C(NCCc1ccccn1)N1CCSC2(CCCCC2)C1`, the INHIBITION was found to be 3.17%.
Consider `CS(=O)(=O)N1CC[C@H]2OCC[C@@]2(C(=O)NCc2ccccn2)C1`, for which the INHIBITION was 39.4%.
As for `O=C(C1CCOC1)N1CCC2(CC1)CN(c1ncccn1)CCO2` (stereo unspecified), the INHIBITION was 25.2%.
The figure for `CC(NC(=O)CSCC(N)=O)c1ccccc1Oc1ccccc1` (stereo unspecified) is 71.4%; for `Cc1nc(CN2CCCC(N(C)Cc3cnn(C)c3)C2)no1` (stereo unspecified) it is 5.48%; for `CN(CCc1cccs1)C1CCCN(Cc2noc(C3CC3)n2)C1` (stereo unspecified) it is 51.8%.
The figure for `COc1nn(C)c2c1CCCN(C(=O)c1ccsc1)C2` is -15.7%; for `Cc1nsc(C(=O)NCCc2ccc(Cl)cc2)n1` it is 20.9%.
The figure for `O=C(Cc1cccc(Cl)c1)N[C@@H]1CCNC[C@H]1O` is 0.547%; for `CC(C)N1CCOCC2(CN(Cc3cccs3)CCO2)C1` (stereo unspecified) it is 41.2%; for `O=C1CC(c2cccs2)Cc2nc(O)c(C(=O)N3CCCC3)cc21` (stereo unspecified) it is -60.7%.
In the case of `O=C(c1ccc2nncn2c1)N1CCCCC1Cn1cccn1` (stereo unspecified), the INHIBITION was determined as 54.4%.
The figure for `O=C(c1cccnc1)N1CCC2(CC1)CC(Oc1ccccc1)CO2` (stereo unspecified) is 34.4%; for `CCc1cnc(CN2CCC(N(C)Cc3noc(C)n3)C2)o1` (stereo unspecified) it is 13.6%; for `Cc1nccc(N2CCCC2CCNS(C)(=O)=O)n1` (stereo unspecified) it is 10.9%.
Take `COc1ccc(-n2ccc(C(=O)N(C)C(C)C3(C)CC3)n2)cc1` (stereo unspecified): the INHIBITION came out at 29.1%.
Regarding `CN1CCN(CCCNC(=O)c2nc3ccccc3c(=O)[nH]2)CC1`, the INHIBITION turned out to be 24.2%.
In the case of `CCc1ncncc1C(=O)N1CCCN(Cc2ccccc2C)CC1`, the INHIBITION turned out to be 19.6%.
The value for `CCc1ncc(C(=O)N2CCCC2Cn2cccn2)s1` (stereo unspecified) was 49.8%; that for `CS(=O)(=O)N1CC2(CCN(CC3CC3)C2)Cc2ccccc21` (stereo unspecified) was 21.7%.
The value for `CC(C)CN1CCC2(COCc3cnc(-c4ccccc4)nc32)C1` (stereo unspecified) was 69.3%; that for `CC1CN(CC(=O)Nc2ccncc2)CCN1c1nccs1` (stereo unspecified) was 21.6%.
The value for `CC(=O)Nc1ncc(S(=O)(=O)N2CCCC(C)C2)s1` (stereo unspecified) was 40.2%; that for `CC1COCCN1C(=O)Nc1cnc2c(cnn2C(C)C)c1` (stereo unspecified) was -27.9%.
Regarding `CN(C)CCn1c(=O)oc2ccc(NC(=O)CSc3ccccc3)cc21`, the INHIBITION stood at 24.3%.
The value for `CN(Cc1cccs1)C(=O)CN1CCCC1Cn1cncn1` (stereo unspecified) was 23.5%; that for `CCCOCC1CCN(C(=O)c2cnc(-c3cccnc3)nc2O)C1` (stereo unspecified) was -27.3%.
The value for `COCC1CCCN(c2cncc(OCc3ccccc3)n2)C1` (stereo unspecified) was 26.5%; that for `Cn1ccnc1CNC(=O)CC1CCCCO1` (stereo unspecified) was 19.25%; that for `CN1C(=O)CC(c2cnn(C)c2)C12CCN(C(=O)c1ccc[nH]1)CC2` (stereo unspecified) was 37.8%.
Take `CCn1cc(CN2CCCC(COc3ccc(F)cc3)C2)cn1` (stereo unspecified): the INHIBITION amounted to 74%.
The value for `COc1cc(C(=O)NCC2CC2)nc2c(C)cc(F)cc12` was 55.4%; that for `O=C(NC(C(=O)Nc1cc[nH]n1)c1ccccc1)C1CCC1` (stereo unspecified) was 50.7%.
